Assay in all cases: NCI-60 one-dose screen, 48 h (100 = growth as untreated, 0 = no growth, -100 = all killed)
Common to all, as to settings: 10 µM

Experiment [1] relates to NCI-H23 lung.
Experiment [2] concerns NCI-H226 lung.
Experiment [3] deals with NCI-H322M lung.
Experiment [4] deals with HOP-62 NSCLC.
Experiment [5] has as its system NCI-H460 lung.
Experiment [6] concerns NCI-H522 lung.
The test system of experiment [7] is A549/ATCC NSCLC.
Experiment [8] deals with 786-0 renal.
Experiment [9] relates to COLO 205 colon.
Experiment [10] relates to DU-145 prostate.
In experiment [11] the test system is K-562 leukemia.
Experiment [12] deals with MALME-3M melanoma.
In experiment [13] the test system is MDA-MB-231 breast.
Experiment [14] relates to RXF 393 renal.
Experiment [15] relates to SF-268 CNS.
The test system of experiment [16] is SF-295 CNS.
Experiment [17] deals with SF-539 CNS.
Experiment [18] relates to UACC-257 melanoma.
In experiment [19] the test system is M14 melanoma.

Each structure is given as a SMILES string. About 83,000 compounds went through this panel and 20% of them were active in at least one assay; those are over-represented in the sample as a whole.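 How to read the values: 0–100, growth inhibition (40 = 60% inhibited); 0, no net growth; -100 to 0, cell death (-40 = 40% of starting cells died; -100 = all dead).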 Unmarked numbers belong to inactive results. Active and inactive are the calls of the source. The calls were made as follows: active = growth percent below 10; inactive = the rest.

From PubChem BioAssay (NCI) come the findings set out here.

With `CCOc1ccc(/C=C/C(=O)c2ccccc2)cc1`, the growth in experiment [1] is 106%; in experiment [2] it was 114%; in [3], 132%; in experiment [4] it was 102%; in experiment [5], 103%; in experiment [6], 76.9%. Besides, the growth in [7] was 97.5%; in experiment [8] it was 89.8%; in experiment [9], 116%; in experiment [10] it was 95.1%; in experiment [11], 71.5%; in experiment [12], 108%. For the same compound, the growth in experiment [13] is 114%; in [14] it was 53.4%; in experiment [15], 85.6%; in experiment [16] it was 111%; in experiment [17], 105%; in experiment [18], 97.7%. Besides, the growth in experiment [19] was 99.7%.

For `Nc1ccc(N=Nc2ccc(O)cc2)c(N)n1`, the growth in experiment [1] is 91.2%; in experiment [2] it was 75.8%; in experiment [3], 97.4%; in experiment [4], 99.7%; in experiment [5], 84.1%; in [6], 47%. For the same compound, the growth was 69.2% in experiment [7]; 65.3% in [8]; 109% in [9]; 79.3% in experiment [10]; 39.2% in [11]; 72% in experiment [12]. The growth was 73.7% in experiment [13]; 91.6% in experiment [14]; 73.1% in experiment [15]; 66.5% in [17]; 97.9% in experiment [18]; 70.9% in experiment [19].

As to `COc1cc(-c2ccc(NC(=O)NC3CC3)c(OC)c2)ccc1NC(=O)NC1CC1`, the growth is 98.3% in [1]; 102% in experiment [2]; 110% in experiment [3]; 101% in experiment [4]; 16.2% in experiment [5]; -10.3% (active) in experiment [6]. Also, the growth in experiment [7] was 26.8%; in experiment [8] it was 74%; in [9], 103%; in experiment [10] it was 84.9%; in experiment [11], 31.2%; in experiment [12], 102%. Also, the growth in [13] is 71.1%; in experiment [14], 73%; in experiment [15], 62.8%; in [16], 75.9%; in [17] it was 67.2%; in experiment [18], 26.5%. Also, the growth in experiment [19] was 75.7%.

For the compound `Cc1cc(C)cc(NCCC#N)c1`, the growth is 108% in experiment [1]; 112% in [2]; 118% in experiment [3]; 115% in experiment [4]; 107% in experiment [5]; 106% in experiment [6]. Also, the growth in experiment [7] is 151%; in experiment [8] it was 111%; in experiment [9], 131%; in experiment [10], 114%; in experiment [11] it was 102%; in experiment [12], 164%. For the same compound, the growth in experiment [13] is 106%; in experiment [14] it was 448%; in experiment [15] it was 105%; in [16], 103%; in [17], 104%; in experiment [18], 124%. Besides, in experiment [19], the growth is 117%.

With `O=C1c2ccccc2C(=O)c2c1ccc(C(=O)O)c2[N+](=O)[O-]`, the growth in [1] was 101%; in [2] it was 107%; in experiment [3] it was 105%; in experiment [4] it was 97.2%; in experiment [5] it was 109%; in experiment [6], 97%. For the same compound, the growth in experiment [7] is 103%; in experiment [8], 106%; in [9], 108%; in [10], 107%; in experiment [11], 77.3%; in experiment [12], 98.1%. For the same compound, the growth is 79% in experiment [13]; 128% in experiment [14]; 111% in [15]; 105% in experiment [16]; 96% in experiment [17]; 105% in experiment [18]. Further, the growth in experiment [19] was 87.2%.

Consider `Clc1ccc(-c2n[nH]c3c2Cc2ccccc2-3)cc1Cl`, for which the growth in [1] was 84.6%; in [2], 94.4%; in experiment [3] it was 91.6%; in experiment [4], 95.1%; in experiment [5], 105%; in experiment [6], -7.44% (active). Besides, the growth in experiment [7] was 37.5%; in experiment [8], 104%; in experiment [9], 115%; in [10] it was 130%; in experiment [11] it was 92.4%; in [12], 102%. Moreover, the growth in experiment [13] is 98%; in [14] it was 154%; in [15] it was 109%; in [16], 99.5%; in experiment [17], 95.6%; in experiment [18], -6.12% (active). The growth in experiment [19] was 100%.

In the case of `CCCCCCCCCCC(C)Br` (stereo unspecified), the growth is 102% in [1]; 101% in experiment [2]; 94.5% in [3]; 119% in experiment [4]; 113% in experiment [5]; 104% in experiment [6]. For the same compound, the growth in [7] is 97.1%; in experiment [8], 97%; in [9] it was 110%; in experiment [10], 113%; in [11], 93.2%; in [12] it was 104%. The growth in experiment [13] is 113%; in experiment [14] it was 103%; in experiment [15], 113%; in experiment [16] it was 94.9%; in experiment [17], 110%; in [18] it was 101%. The growth in experiment [19] is 112%.

On to `COc1cc(C2NC(=O)C(C#N)=C(Nc3cccc(C)c3)S2)ccc1O` (stereo unspecified), for which the growth in experiment [1] was 103%; in [2], 104%; in experiment [3], 106%; in experiment [4], 98.1%; in [5], 99.5%; in experiment [6] it was 47.5%. Besides, the growth was 32.5% in [7]; 105% in experiment [8]; 119% in [9]; 122% in experiment [10]; 93.8% in experiment [11]; 108% in [12]. Besides, the growth in experiment [13] was 99.2%; in experiment [14], 103%; in experiment [15] it was 109%; in experiment [16] it was 101%; in [17], 90.4%; in experiment [18], -2.62% (active). Moreover, the growth in [19] was 101%.
